A selection: hits, their analogues and other compounds. The true share with any hit is near 0.37%.
Rab2A wt mod = modulators of GTP binding to Rab2A wildtype, primary screen, biochemical, dog, bead-based flow cytometry, multiplex. Ras-related protein Rab-2A (Canis lupus familiaris), P61105. GST-Rab2 wt beads, Bodipy-GTP binding. GTP binding activity, % at 10 µM. 190,000 tested, 0.19% active. AID 760, 2007;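 active = GTP binding activity at least 20 points away from 100%, either lowered or raised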;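 also: 0% = beads with excess unlabeled GTP and 100% = no-compound control corrected for plate trend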
Rab7 wt GTP bind = modulators of GTP binding to Rab7, primary screen, biochemical, wildtype, multiplex bead flow cytometry. 190,000 tested, 0.055% active. AID 758, 2007. Rab7 GTPase wild type (dog), Bodipy-FL-GTP binding. GST-Rab7 beads, fluorescent GTP binding; actives lie on both sides; untreated = 100%, excess cold GTP = 0%. GTP binding activity (percent of control), % at 10 µM;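 active = fluorescent GTP binding to Rab7 beads changed by at least 20 points from the 100% baseline, either direction, mostly lower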;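 also: median green fluorescence of bound Bodipy-FL-GTP per Rab7 bead population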
HRas wt GTP = modulators of GTP binding to HRas wildtype, primary screen, biochemical, bead-based flow cytometry, multiplex; 190,000 tested, 0.14% active; GST-Ras wt beads, Bodipy-FL-GTP binding; actives lie on both sides; GTP binding activity, % at 10 µM;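 active = GTP binding activity at least 20% away from the 100% baseline, either lowered as inhibitor or raised as activator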;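 also: 0% = unlabeled GTP competition control and 100% = no-compound control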
Target sequence (P01112 whole entry, looked up): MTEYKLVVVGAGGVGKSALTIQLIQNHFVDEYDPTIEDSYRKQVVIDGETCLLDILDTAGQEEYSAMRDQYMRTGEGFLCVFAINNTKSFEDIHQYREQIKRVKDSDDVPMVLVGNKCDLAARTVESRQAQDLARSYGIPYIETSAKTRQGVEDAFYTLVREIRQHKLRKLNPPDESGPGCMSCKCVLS
Rac1 wt modul = wildtype Rac1 GTP binding modulators, primary screen, biochemical, GST-Rac1 beads, flow cytometry, multiplex; fluorescent GTP binding; actives lie on both sides; 0 = cold GTP competed, 100 = untreated; GTP binding activity (% of control), % at 10 µM; 190,000 tested, 0.27% active; Ras-related C3 botulinum toxin substrate 1 (Homo sapiens), P63000; AID 757, 2007;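 active = GTP binding activity at least 20 points away from the 100% control level, either lower or higher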
Cdc42 wt GTP = modulators of GTP binding to wildtype Cdc42, primary screen, biochemical, multiplex bead flow cytometry, Bodipy-GTP; GST-Cdc42 beads; actives lie on both sides; Cell division control protein 42 homolog (Homo sapiens), P60953; percent activity (GTP binding), % at 10 µM; 190,000 tested, 0.2% active;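 active = percent activity GTP binding at least 20 points away from the 100% baseline, either down as inhibitor or up as activator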;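 also: median bead fluorescence of bound Bodipy-FL-GTP at 100 nM; 0% = excess unlabeled GTP control and 100% = no compound control; below 100% means less GTP binding so inhibitor and above means activator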
Target sequence (P60953 whole entry, looked up): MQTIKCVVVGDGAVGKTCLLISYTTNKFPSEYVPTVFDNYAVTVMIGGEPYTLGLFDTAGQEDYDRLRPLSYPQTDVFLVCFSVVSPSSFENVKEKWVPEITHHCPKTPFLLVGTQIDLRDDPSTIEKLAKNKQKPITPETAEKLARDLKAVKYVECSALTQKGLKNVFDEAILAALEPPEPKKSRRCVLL
Rac1 mut GTP = GTP binding modulators of activated mutant Rac1, primary screen, biochemical, bead-based flow cytometry, multiplex, fluorescent GTP | GST-Rac1 activated beads; actives lie on both sides; 100% means binding = to untreated wells | Ras-related C3 botulinum toxin substrate 1 (Homo sapiens), P63000 | percent activity (GTP binding), % at 10 µM | 190,000 tested, 0.11% active | AID 764, 2007;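 active = GTP binding at least 20 percentage points away from the 100% baseline, in either direction, so actives lie on both sides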
* hit, by the source's call; [ ] = another dose, or the depositor's remark.

CN1CCc2c(sc3c2c(=O)n(-c2ccccc2)c2n[nH]c(=S)n32)C1 was read as Rab2A wt mod 100.0, Rab7 wt GTP bind 102.0, HRas wt GTP 101.0, Rac1 wt modul 99.0, Cdc42 wt GTP 102.0 and Rac1 mut GTP 98.0.
For COc1cc2c(cc1OC)-c1cc(N3CCCCCC3)nc(=O)n1CC2 the results were Rab2A wt mod 96.0, Rab7 wt GTP bind 98.0, HRas wt GTP 96.0, Rac1 wt modul 97.0, Cdc42 wt GTP 98.0 and Rac1 mut GTP 98.0.
Screening COc1cc2c(cc1OC)-c1cc(NC3CCCCCC3)nc(=O)n1CC2 returned Rab2A wt mod 75.0*, Rab7 wt GTP bind 84.0, HRas wt GTP 75.0*, Rac1 wt modul 80.0, Cdc42 wt GTP 77.0* and Rac1 mut GTP 86.0.
`COc1ccccc1N1C(=O)c2cccc3c(C(=O)O)ccc(c23)C1=O` gave Rab2A wt mod 103.0, Rab7 wt GTP bind 103.0, HRas wt GTP 103.0, Rac1 wt modul 114.0, Cdc42 wt GTP 106.0 and Rac1 mut GTP 98.0.
COc1ccc(S(=O)(=O)N2CCCCC2)cc1NC(=O)c1ccc([N+](=O)[O-])o1 was read as Rab2A wt mod 84.0, Rab7 wt GTP bind 97.0, HRas wt GTP 86.0, Rac1 wt modul 74.0*, Cdc42 wt GTP 82.0 and Rac1 mut GTP 87.0.
Screening Cc1cccc(NS(=O)(=O)c2cnc(Cl)c(Br)c2)n1 returned Rab2A wt mod 99.0, Rab7 wt GTP bind 99.0, HRas wt GTP 97.0, Rac1 wt modul 101.0, Cdc42 wt GTP 99.0 and Rac1 mut GTP 97.0.
For COc1ccccc1NC(=O)CN(c1ccc(C)cc1)S(=O)(=O)c1c(C)n[nH]c1C the results were Rab2A wt mod 98.0, Rab7 wt GTP bind 94.0, HRas wt GTP 99.0, Rac1 wt modul 103.0, Cdc42 wt GTP 98.0 and Rac1 mut GTP 99.0.
C/C=N\NC(=O)COc1cc(C)ccc1C was read as Rab2A wt mod 95.0, Rab7 wt GTP bind 100.0, HRas wt GTP 100.0, Rac1 wt modul 100.0, Cdc42 wt GTP 95.0 and Rac1 mut GTP 95.0.
For Cc1cc(-c2n[nH]c(=S)n2/N=C/c2cc([N+](=O)[O-])ccc2Cl)n[nH]1 the results were Rab2A wt mod 74.0*, Rab7 wt GTP bind 87.0, HRas wt GTP 77.0*, Rac1 wt modul 71.0*, Cdc42 wt GTP 85.0 and Rac1 mut GTP 85.0.
`CCOc1cc(/C=N/NC(=O)c2cccnc2)ccc1OCC(=O)N(C)C` gave Rab2A wt mod 93.0, Rab7 wt GTP bind 95.0, HRas wt GTP 95.0, Rac1 wt modul 94.0, Cdc42 wt GTP 93.0 and Rac1 mut GTP 93.0.
For CCOc1ccc2ccccc2c1/C=N/n1cncn1 the results were Rab2A wt mod 102.0, Rab7 wt GTP bind 98.0, HRas wt GTP 100.0, Rac1 wt modul 130.0*[activator], Cdc42 wt GTP 115.0 and Rac1 mut GTP 104.0.
Screening Cn1nc(C(=O)Nc2cccnc2)c2ccccc2c1=O returned Rab2A wt mod 69.0*, Rab7 wt GTP bind 92.0, HRas wt GTP 74.0*, Rac1 wt modul 85.0, Cdc42 wt GTP 73.0* and Rac1 mut GTP 86.0.
COc1cccc(/C=C/C(=O)Nc2ccccc2N2CCOCC2)c1 was read as Rab2A wt mod 51.0*, Rab7 wt GTP bind 23.0*, HRas wt GTP 53.0*, Rac1 wt modul 48.0*, Cdc42 wt GTP 54.0* and Rac1 mut GTP 50.0*.
`O=C(COC(=O)/C=C/c1ccc(Cl)cc1)Nc1ccc2c(c1)OCCO2` gave Rab2A wt mod 76.0*, Rab7 wt GTP bind 87.0, HRas wt GTP 81.0, Rac1 wt modul 79.0*, Cdc42 wt GTP 83.0 and Rac1 mut GTP 78.0*.
For CC(=O)Nc1ccc(Nc2nc(C)c([N+](=O)[O-])c(Nc3ccccc3)n2)cc1 the results were Rab2A wt mod 99.0, Rab7 wt GTP bind 99.0, HRas wt GTP 99.0, Rac1 wt modul 105.0, Cdc42 wt GTP 99.0 and Rac1 mut GTP 101.0.
`Cc1cc(C(=O)Cn2nc(C(=O)O)c3ccccc3c2=O)c(C)n1-c1ccc(OC(F)F)cc1` gave Rab2A wt mod 80.0, Rab7 wt GTP bind 90.0, HRas wt GTP 82.0, Rac1 wt modul 90.0, Cdc42 wt GTP 79.0* and Rac1 mut GTP 83.0.
Screening CCCCNS(=O)(=O)c1ccc(NC(=O)Cc2ccc(OC)cc2)cc1 returned Rab2A wt mod 95.0, Rab7 wt GTP bind 93.0, HRas wt GTP 96.0, Rac1 wt modul 98.0, Cdc42 wt GTP 94.0 and Rac1 mut GTP 95.0.
`O=C(Cn1c(-c2cscn2)nc2ccccc21)Nc1cc(F)ccc1F` gave Rab2A wt mod 107.0, Rab7 wt GTP bind 105.0, HRas wt GTP 106.0, Rac1 wt modul 121.0*[activator], Cdc42 wt GTP 115.0 and Rac1 mut GTP 102.0.
`COc1ccc(N(CC(=O)Nc2cccc(C)c2C)S(=O)(=O)c2c(C)n[nH]c2C)cc1` gave Rab2A wt mod 79.0*, Rab7 wt GTP bind 87.0, HRas wt GTP 84.0, Rac1 wt modul 81.0, Cdc42 wt GTP 83.0 and Rac1 mut GTP 88.0.
`Cc1nnc2ccc(-c3cccc(NC(=O)c4ccco4)c3)nn12` gave Rab2A wt mod 63.0*, Rab7 wt GTP bind 77.0*, HRas wt GTP 65.0*, Rac1 wt modul 56.0*, Cdc42 wt GTP 64.0* and Rac1 mut GTP 75.0*.
CN1CCN(c2ccccc2NC(=O)c2ccc(-c3cccc([N+](=O)[O-])c3)o2)CC1 was read as Rab2A wt mod 106.0, Rab7 wt GTP bind 106.0, HRas wt GTP 107.0, Rac1 wt modul 123.0*[activator], Cdc42 wt GTP 108.0 and Rac1 mut GTP 107.0.
Screening Nc1nonc1C(=O)NCCN=Cc1cc(Cc2ccccc2)cc(Br)c1O returned Rab2A wt mod 122.0*[activator], Rab7 wt GTP bind 114.0, HRas wt GTP 117.0, Rac1 wt modul 128.0*[activator], Cdc42 wt GTP 125.0*[activator] and Rac1 mut GTP 119.0.
`CC(=O)Nc1ccc(/C=N/NC(=O)CCN2CCN(c3ccccc3)CC2)cc1` gave Rab2A wt mod 75.0*, Rab7 wt GTP bind 88.0, HRas wt GTP 79.0*, Rac1 wt modul 74.0*, Cdc42 wt GTP 76.0* and Rac1 mut GTP 87.0.
CCOc1ccc(S(=O)(=O)Nc2ccc(O)c(Sc3ncn[nH]3)c2)cc1 was read as Rab2A wt mod 99.0, Rab7 wt GTP bind 99.0, HRas wt GTP 99.0, Rac1 wt modul 101.0, Cdc42 wt GTP 98.0 and Rac1 mut GTP 97.0.

Screening results from PubChem BioAssay.
